{"source": "PubChem BioAssay AID485273", "about": "(Sanford-Burnham Center for Chemical Genomics, 2010)", "note": "Out of some 330,000 compounds screened, about 1,500 (0.45%) were called active. This excerpt belongs to a sample that is enriched for actives. A number with no mark means an inactive call. Cut-off read from the data, not from the text of the source: active = inhibition above about 45% (passing the limit was not always enough); inconclusive = no clear call, values can overlap the other calls.", "data": [{"target": "Ubiquitin-conjugating enzyme E2 N (Homo sapiens) (UniProt P61088)", "sequence (P61088 whole entry, looked up)": "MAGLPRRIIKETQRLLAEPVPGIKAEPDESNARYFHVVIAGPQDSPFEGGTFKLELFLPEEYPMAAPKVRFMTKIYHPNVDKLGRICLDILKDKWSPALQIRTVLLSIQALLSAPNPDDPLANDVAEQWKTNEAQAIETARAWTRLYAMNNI", "test": "UBC13 polyubiquitin chain formation inhibitors, primary screen, biochemical, TR-FRET, uHTS (AID 485273)", "conditions": "at 20 µM, stronger effect = higher value", "values": [{"smiles": "CC(Sc1nnnn1C1CCCCC1)C(=O)O", "note": "(configuration not stated)", "inhibition": "-4.9%"}, {"smiles": "COc1cc(OC)cc(-c2sc3ccc(OC)cc3c2-c2ccc3cc[nH]c3c2)c1", "inhibition": "9.4%"}, {"smiles": "CCOC(=O)[C@@H]1[C@H]2COc3cc(OC)ccc3[C@@H]2N2C(=O)N(c3cccc(C)c3)C(=O)[C@@]12C", "inhibition": "-7.1%"}, {"smiles": "O=C(c1ccccc1)c1ccc(C(=O)N2CCN(c3ccccc3)CC2)cc1", "inhibition": "4.4%"}, {"smiles": "COc1cc(/C=N/NC(=O)CNC(=O)c2ccncc2)ccc1OC(C)=O", "inhibition": "-6.5%"}, {"smiles": "CC(C)(C)Oc1ccccc1Nc1nc(NCCO)nc(N2CCCC2)n1", "inhibition": "8.7%"}, {"smiles": "Cc1ccccc1C(=O)OC1OC(=O)C(Cl)=C1Nc1ccccc1", "note": "(configuration not stated)", "inhibition": "78% (active)"}, {"smiles": "CCOc1ccccc1N1CN(Cc2ccccc2)CNC1=S", "inhibition": "-1.7%"}, {"smiles": "COc1ccc(NC2=CC(=S)NC(C)(C)C2)cc1", "inhibition": "-9.8%"}, {"smiles": "COc1ccc(C(CNC(=O)c2ccc(S(=O)(=O)Nc3ccccc3C)cc2)N2CCOCC2)cc1", "note": "(configuration not stated)", "inhibition": "-1.4%"}, {"smiles": "C#CCOCCOCCOCCNc1nc(N2CCN(C(=O)C([C@@H](C)CC)n3cc(C(N)COC(=O)C(F)(F)F)nn3)CC2)nc(N2CCN(C(=O)[C@H](CCCCN)n3cc(C(N)CC(C)C)nn3)CC2)n1", "note": "(some centres not stated)", "inhibition": "108% (active)"}, {"smiles": "CCCNC(=O)NC(=O)COC(=O)CC(NC(N)=O)c1ccc(Cl)cc1", "note": "(configuration not stated)", "inhibition": "1%"}, {"smiles": "CCCC[C@@H]1CN=C(N)N1CCc1cccc(F)c1", "inhibition": "13.5%"}, {"smiles": "O=C(O)CC1(CC(=O)Nc2cccc(C(F)(F)F)c2)CCCC1", "inhibition": "-1.1%"}, {"smiles": "CC[n+]1cc(C)ccc1/C=C/c1ccc(N(C)C)cc1", "inhibition": "-286%"}, {"smiles": "CCN(CC)CCN(C(=O)c1cccc([N+](=O)[O-])c1)c1nc2ccc(OC)cc2s1", "inhibition": "-0.4%"}, {"smiles": "NC(=O)NC(CC(=O)NNC(=O)c1ccccn1)c1ccc(Cl)cc1", "note": "(configuration not stated)", "inhibition": "93.2% (active)"}, {"smiles": "Cc1cccc(OCC(O)CN2CCN(CCN3C(=O)c4cccc5cccc(c45)C3=O)CC2)c1C", "note": "(configuration not stated)", "inhibition": "83% (active)"}, {"smiles": "Cc1ccc2c(c1)C(c1ccccc1)N(C(=O)c1ccc(S(=O)(=O)N3CCOCC3)cc1)CC(=O)N2", "note": "(configuration not stated)", "inhibition": "0.9%"}, {"smiles": "CCn1cc(C(=O)NCC(=O)NC(C)(C)CO)c(=O)c2cc3c(cc21)OCO3", "inhibition": "3.5%"}, {"smiles": "CC1CC(C)(C)n2c(O)c(N=NC(N)=S)c3cccc1c32", "note": "(configuration not stated)", "inhibition": "92.1% (active)"}, {"smiles": "CCOc1cc(C(C(=O)NCC2CCCO2)N(C(=O)Cn2nnc3ccccc32)c2cccc(OC)c2)ccc1O", "note": "(configuration not stated)", "inhibition": "4%"}, {"smiles": "CCCC1C(=O)N2C(N(C)C)=Nc3ccc(C)cc3N2C1=O", "note": "(configuration not stated)", "inhibition": "-21%"}, {"smiles": "OCCN(Cc1ccccc1)Cc1ccc(Cl)cc1", "inhibition": "5.2%"}, {"smiles": "C=CCN1C(=O)C(Cc2ccc(OCC)cc2)SC1=Nc1ccc(C(=O)O)cc1", "note": "(configuration not stated)", "inhibition": "7.8%"}, {"smiles": "CNc1nc(Nc2ccc(C)c(Cl)c2)nc(N)c1[N+](=O)[O-]", "inhibition": "9.3%"}, {"smiles": "Cc1ccccc1OCC(O)CN1CCN(c2ccccn2)CC1", "note": "(configuration not stated)", "inhibition": "0.6%"}]}]}
